From the supplement of paper PMC4709259
Counter-ions that a name gives are not always drawn. ± gives the standard deviation.

Experiments:
Jurkat [1] = test: mean cell size (FSC-A) relative to DMSO control (fraction of control); higher = larger cells; conditions: 48 h
In short: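 Jurkat cells seeded at 600 cells/µl were incubated 1 h, then exposed for 48h to the Enzo Screen-Well FDA Approved Drug Library v2.0 at 25µM in 0.9% (v/v) final DMSO. Drugs that cut counts below 20% of controls were diluted 10-fold and retested, down to 25nM. Cell count and mean cell size (forward scatter area) were read on an Accuri C6 flow cytometer, relative to solvent-only controls. Plates held 6-12 controls; values are means of 3 biological replicates.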

Jurkat [2] = test: cell count relative to DMSO control (fraction of control); higher = more cells (less growth inhibition); conditions: 48 h

COc1ccc2[nH]c([S+]([O-])Cc3ncc(C)c(OC)c3C)nc2c1 (configuration not stated) [Omeprazole] (concentration: 25 µM)
mean cell size (Jurkat [1]): 0.946 ± 0.035
cell count (Jurkat [2]): 0.946 ± 0.083

Nc1nc2[nH]cc(CCc3ccc(C(=O)N[C@@H](CCC(=O)O)C(=O)O)cc3)c2c(=O)[nH]1 [Pemetrexed Disodium] (concentration: 2.5 µM)
mean cell size (Jurkat [1]): 1.4 ± 0.058
cell count (Jurkat [2]): 0.247 ± 0.028

CCC(=O)OCC(=O)[C@@]1(OC(=O)CC)[C@@H](C)C[C@H]2[C@@H]3CCC4=CC(=O)C=C[C@]4(C)[C@@]3(Cl)[C@@H](O)C[C@@]21C [Beclomethasone Dipropionate] (concentration: 25 µM)
mean cell size (Jurkat [1]): 0.913 ± 0.049
cell count (Jurkat [2]): 0.774 ± 0.07

CN1C(CCl)Nc2cc(Cl)c(S(N)(=O)=O)cc2S1(=O)=O (configuration not stated) [Methyclothiazide] (concentration: 25 µM)
mean cell size (Jurkat [1]): 0.982 ± 0.048
cell count (Jurkat [2]): 0.633 ± 0.17

C[C@]12CC[C@@H]3c4ccc(OS(=O)(=O)O)cc4CC[C@H]3[C@@H]1CCC2=O [Estropipate] (concentration: 25 µM)
mean cell size (Jurkat [1]): 1.06 ± 0.069
cell count (Jurkat [2]): 0.747 ± 0.21

S=P(N1CC1)(N1CC1)N1CC1 [Thiotepa] (concentration: 2.5 µM)
mean cell size (Jurkat [1]): 1.248 ± 0.012
cell count (Jurkat [2]): 0.583 ± 0.059

Nc1cc(-c2ccncc2)c[nH]c1=O [Amrinone] (concentration: 25 µM)
mean cell size (Jurkat [1]): 0.965 ± 0.031
cell count (Jurkat [2]): 0.256 ± 0.064

CN(C)CCc1c[nH]c2ccc(Cn3cncn3)cc12 [Rizatriptan Benzoate] (concentration: 25 µM)
mean cell size (Jurkat [1]): 1.02 ± 0.039
cell count (Jurkat [2]): 0.844 ± 0.01

CC(CN1c2ccccc2Sc2ccccc21)N(C)C (configuration not stated) [Promethazine·HCl] (concentration: 25 µM)
mean cell size (Jurkat [1]): 0.994 ± 0.023
cell count (Jurkat [2]): 0.717 ± 0.16

CC(C)(C(=O)c1cccnc1)c1cccnc1 [Metyrapone] (concentration: 25 µM)
mean cell size (Jurkat [1]): 1.04 ± 0.058
cell count (Jurkat [2]): 0.924 ± 0.079

CC(C)(C)NCC(O)COc1cccc2c1CC(O)C(O)C2 (configuration not stated) [Nadolol] (concentration: 25 µM)
mean cell size (Jurkat [1]): 0.928 ± 0.041
cell count (Jurkat [2]): 0.487 ± 0.059

NC(=O)NO [Hydroxyurea] (concentration: 25 µM)
mean cell size (Jurkat [1]): 0.958 ± 0.017
cell count (Jurkat [2]): 1.06 ± 0.099

OC[C@@H](O)[C@@H](O)[C@H](O)[C@H](O)CO [Mannitol] (concentration: 25 µM)
mean cell size (Jurkat [1]): 0.947 ± 0.041
cell count (Jurkat [2]): 0.977 ± 0.097

Cc1ccc(Nc2nccc(N(C)c3ccc4c(C)n(C)nc4c3)n2)cc1S(N)(=O)=O [Pazopanib·HCl] (concentration: 25 µM)
mean cell size (Jurkat [1]): 0.9554 ± 0.0092
cell count (Jurkat [2]): 0.772 ± 0.12

CCN(Cc1ccncc1)C(=O)C(CO)c1ccccc1 (configuration not stated) [Tropicamide] (concentration: 25 µM)
mean cell size (Jurkat [1]): 0.973 ± 0.019
cell count (Jurkat [2]): 0.925 ± 0.05

Nc1nc(/C(=C/CC(=O)O)C(=O)N[C@@H]2C(=O)N3C(C(=O)O)=CCS[C@H]23)cs1 [Ceftibuten] (concentration: 25 µM)
mean cell size (Jurkat [1]): 0.925 ± 0.016
cell count (Jurkat [2]): 1.11 ± 0.031

O=C1CN2Cc3c(ccc(Cl)c3Cl)N=C2N1 [Anagrelide] (concentration: 25 µM)
mean cell size (Jurkat [1]): 1 ± 0.023
cell count (Jurkat [2]): 0.696 ± 0.12

CC(=O)Nc1ccc(O)cc1 [Acetaminophen] (concentration: 25 µM)
mean cell size (Jurkat [1]): 1.03 ± 0.037
cell count (Jurkat [2]): 0.891 ± 0.031

CC(C)[N+]1(C)[C@@H]2CC[C@H]1CC(OC(=O)C(CO)c1ccccc1)C2 (some centres not stated) [Ipratropium·Br] (concentration: 25 µM)
mean cell size (Jurkat [1]): 1.01 ± 0.029
cell count (Jurkat [2]): 0.704 ± 0.18

CCCc1cc(=O)[nH]c(=S)[nH]1 [Propylthiouracil] (concentration: 25 µM)
mean cell size (Jurkat [1]): 1.02 ± 0.048
cell count (Jurkat [2]): 0.981 ± 0.1

CN(C)C(=O)C(CCN1CCC(O)(c2ccc(Cl)cc2)CC1)(c1ccccc1)c1ccccc1 [Loperamide·HCl] (concentration: 25 µM)
mean cell size (Jurkat [1]): 0.988 ± 0.033
cell count (Jurkat [2]): 0.572 ± 0.18

CCN(CCO)CCCC(C)Nc1ccnc2cc(Cl)ccc12 (configuration not stated) [Hydroxychloroquine Sulfate] (concentration: 25 µM)
mean cell size (Jurkat [1]): 0.948 ± 0.013
cell count (Jurkat [2]): 1.03 ± 0.11

O=C1CCc2ccc(OCCCCN3CCN(c4cccc(Cl)c4Cl)CC3)cc2N1 [Aripiprazole] (concentration: 25 µM)
mean cell size (Jurkat [1]): 1.02 ± 0.037
cell count (Jurkat [2]): 0.89 ± 0.092

NCCNCCNCCN [Trientine Dihydrochloride] (concentration: 25 µM)
mean cell size (Jurkat [1]): 0.949 ± 0.04
cell count (Jurkat [2]): 1.02 ± 0.14

Cc1cn[nH]c1 [Fomepizole] (concentration: 25 µM)
mean cell size (Jurkat [1]): 0.99 ± 0.036
cell count (Jurkat [2]): 0.868 ± 0.17

CCOc1nc2cccc(C(=O)O)c2n1Cc1ccc(-c2ccccc2-c2nnn[nH]2)cc1 [Candesartan] (concentration: 25 µM)
mean cell size (Jurkat [1]): 1.01 ± 0.042
cell count (Jurkat [2]): 0.901 ± 0.11
